Here are results for 34 sequences from the supplement of paper PMC10681739.

In the experiment the target is T1, ETS1 (UniProt P14921).
T1 sequence: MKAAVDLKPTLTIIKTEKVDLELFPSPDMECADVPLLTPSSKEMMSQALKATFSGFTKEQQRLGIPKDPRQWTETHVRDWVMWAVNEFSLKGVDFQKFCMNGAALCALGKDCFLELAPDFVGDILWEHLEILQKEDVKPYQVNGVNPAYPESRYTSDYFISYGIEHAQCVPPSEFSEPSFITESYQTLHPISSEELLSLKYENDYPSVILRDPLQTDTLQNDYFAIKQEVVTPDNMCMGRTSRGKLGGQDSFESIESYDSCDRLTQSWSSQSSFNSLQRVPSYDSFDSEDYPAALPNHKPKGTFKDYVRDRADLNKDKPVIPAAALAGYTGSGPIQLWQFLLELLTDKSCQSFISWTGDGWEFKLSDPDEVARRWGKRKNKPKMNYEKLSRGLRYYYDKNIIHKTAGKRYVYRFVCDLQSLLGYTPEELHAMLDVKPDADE
Briefly: TF binding intensity (PBM fluorescence), negative control probe (arbitrary fluorescence units); higher = stronger binding. As to the method:
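gcPBM negative-control 36-bp genomic probes lacking TF binding sites. Each was incubated with recombinant human ETS1 or RUNX1 alone and detected by antibody fluorescence. Values are medians over replicate spots (4 spots for the ETS1-RUNX1 arrays, 3 for the ETS1-ETS1 array). The probes sit in constant array flanks that are not printed.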
“GAAATGGAGCAGAAAACCTGGAACCCAGCTGGGAAG (protein concentration 10 nM)” yielded a TF binding intensity of 117.
“ACCTGTGAATAGACTGACCAAATGCAAGCTGGACCA (protein concentration 10 nM)” had a TF binding intensity of 111.
The same measure for “CACAATAAAGCCGCAACCGCAGGAGGCAGAAGGGTG (protein concentration 1 nM)”: 793; for “TGATCTTTGCTTTGCTTTTTGAAAGATCTGGCAAGG (protein concentration 10 nM)”: 104.
The same measure for “GCTCGCCTACCCACTGATTGCCAGTGTCCTGGGTGA (protein concentration 10 nM)”: 107; for “ACTGCTTTTTCACACAGCATCTTAATTGGCCTGTTT (protein concentration 10 nM)”: 118; for “GCAACACTCACTCAAACCACAGTAATCAAAAGGCAC (protein concentration 1 nM)”: 496.
The same measure for “CCCCAGTAGAAGCCACCCAGCCTTTTGTTTGTTTTC (protein concentration 10 nM)”: 133; for “GGGCCGCGCCGAGGGGACCACGGGACGCCCTCCTTC (protein concentration 10 nM)”: 102.
Consider “TGACTCTCCCCTCCATTCCCACCCCATACCCCCTTC (protein concentration 10 nM)”, for which the TF binding intensity is 198.
“TCTCTCTGCTCTGTGAACTCTAGCTGTCTTGGCTTC (protein concentration 10 nM)” had a TF binding intensity of 142.
The same measure for “CATAGTTGCACCTGGTCTACTTTGCTGTCAATTTGT (protein concentration 10 nM)”: 126; for “TACTACTATAAAGATGGATACATGTCGTTATACATT (protein concentration 10 nM)”: 106.
As for “TACTGGGGAGTGAAAAGGACACATCTATCCTTATAT (protein concentration 10 nM)”, the TF binding intensity came out at 103.
The same measure for “ACATGTCAAAGAGCTTCTTTAAGCAGTAGGTGGTTT (protein concentration 10 nM)”: 143; for “AAAGGCAGATCTCCAAATCTCCAGGCCTGCTCGTTG (protein concentration 10 nM)”: 96.1; for “ATATTCTCTTACATAACCACAGTACATTTATCAGCC (protein concentration 1 nM)”: 573.
In the case of “TAGGTTCTAGCCTGCTTAGCTAGAGTTTAGTTTATT (protein concentration 10 nM)”, the TF binding intensity came to 110.
With “TGGGACCTCCAGCATATGACAGTGGACTAAGGACTG (protein concentration 10 nM)”, the TF binding intensity was 113.
Regarding “TGACCATTTGAGGTTTGTGGTTATGCATATAAAATG (protein concentration 1 nM)”, the TF binding intensity is 577.
The sequence “TGGAATCTCATCCAAGCTGGATTTTGCGATCTTTGA (protein concentration 10 nM)” displayed a TF binding intensity of 104.
“GGCGGCGCCGGCGGCTGCGGGGTTATCTCCGCGGCC (protein concentration 10 nM)” yielded a TF binding intensity of 107.
The same measure for “CAAGATCTCTAACCACACTCGTCTGTGGCACTTCTT (protein concentration 10 nM)”: 118; for “TCCTGTAAGGACATTTTGTGCCTTCTCCCATGATGA (protein concentration 10 nM)”: 97.8; for “TTCTAAAGAAATCACAGTCAAATCTACCATTTGCGT (protein concentration 10 nM)”: 99.5.
In the case of “TTAATTAAGCGGTTTATATCAAGAAAAAGGCATTTC (protein concentration 10 nM)”, the TF binding intensity is 115.
The same measure for “AGACAGAAAAAGCCACAGCCGAGCGCCCAGCTGTGG (protein concentration 10 nM)”: 95.8.
The same measure for “CCATCGATGAAAAGGCTGCTATCTCTCGCTGATGGG (protein concentration 10 nM)”: 139.
The same measure for “CTGGTGGCCACCCTTGTGGCGCTGAGGTGCTGAGGT (protein concentration 10 nM)”: 127; for “GATATGAGATCAGAATGAGGCTGCATGAGAACAAGT (protein concentration 10 nM)”: 112.
“TAAGTATTAAGAGTTGCAACACTCTAATCAAGGATA (protein concentration 10 nM)” yielded a TF binding intensity of 102.
The same measure for “AAATAAATTCTTGTCTGGGGCCGACATCTGTGTGGA (protein concentration 10 nM)”: 119; for “ACGACTCTTCCCAAGCAGCGGGAGGATCTAGGCCCA (protein concentration 10 nM)”: 102.
The same measure for “TTTCTGTTTTGTTTTATTTTGTTTGTTTTTATTCTG (protein concentration 10 nM)”: 128.
